Test results as given in ChEMBL document CHEMBL3988442, “University of Dundee, Small-Polar-MMV Screening Library” (2021).
Screen size: about 48,000 compounds; about 13,000 (27%) showed an effect of 50% or more. The list shows a part of the results.

Test system: Wolbachia pipientis
Test: Anti-Wolbachia Cell-Based Screen
Assay type: functional
Parameters: scale not given: in the data most compounds retested in dose-response had high values
Settings: 5 µM

Compound	Percent Effect [%]
CN(Cc1nc(C(F)(F)F)cs1)C(=O)CCc1cccnc1	99.2
Cc1ccc2c(c1)[C@@H](CC(=O)N1CCOCC1)CCO2	86.47
Cc1cnn(CCC(=O)N2CCC3(CCC(=O)N(CC4CC4)C3)CC2)c1	86.63
CCc1ccc(C(=O)O)cc1S(=O)(=O)N(C)c1cccc(C)c1	-14.76
COCCN(Cc1ccco1)Cc1nc(-c2ccccc2)no1	2.564
N#CCCNC(=O)CN1CC(n2cccn2)C1	139.2
CCS(=O)(=O)N1CCC2(CC(=O)N(c3cnn(C)c3)C2)C1 (stereo unspecified)	-4.174
Cc1nc2n(n1)CC(NCC(=O)NCCC1=CCCCC1)CC2 (stereo unspecified)	18.92
CC(C)=CCC1(C(=O)O)CCCN(c2cc(N)ncn2)C1 (stereo unspecified)	-4.514
Cc1[nH]ccc1C(=O)N1CCC(c2nnc(Cn3ccnc3)n2C)CC1	6.251
O=C(Nc1ccc(Cl)cn1)C1CCCN(CCc2ccncc2)C1 (stereo unspecified)	-1.04
CC1c2ncc(CN3CCN(C)CC3)n2CCN1Cc1ccc(F)cc1.O=C(O)C(F)(F)F.O=C(O)C(F)(F)F.O=C(O)C(F)(F)F (stereo unspecified)	94.11
CN(CC1(C)COC1)C(=O)c1cc(-c2ccn(C)n2)nc2ccccc12	106.6
CN(C)C(=O)C1CCN(Cn2ccc(-c3ccc(F)cc3)n2)CC1	-0.7457
O=C1CN(C(=O)CSC2CCCc3ccccc32)CCN1 (stereo unspecified)	-8.523
Cn1cc(N2C(=O)CC[C@@H]3[C@H]2CCN3Cc2nccs2)cn1.O=C(O)C(F)(F)F	92.26
CN1CCO[C@H]2CN(S(=O)(=O)c3ccc(C#N)cc3)C[C@H]21.O=C(O)C(F)(F)F	-17.08
Cn1ccnc1CNC[C@H]1Cn2cc(-c3ccccc3)nc2CO1	-17.11
CC(C)c1cc(NC(=O)CN2CCc3cncnc3C2)on1	-4.855
Cc1noc(C)c1C(=O)N1CCC2(CC(N(C)c3ccncn3)C2)C1 (stereo unspecified)	121.5
Cn1ccc(C(=O)NC2CCC23CCN(C(=O)c2ccncc2)CC3)c1.O=C(O)C(F)(F)F (stereo unspecified)	-9.033
NC(=O)NCC1CCCCN1C(=O)c1ccc(Br)s1 (stereo unspecified)	13.78
CNc1cc(C)nc(C2CCN(CCO)CC2)n1	109.8
COCCN(Cc1ccoc1)C(=O)c1ccccc1OC	102.9

Compound	Percent Effect [%]
O=C(O)C(F)(F)F.O=C(O)C(F)(F)F.O=C([C@H]1CN(Cc2nccs2)C[C@H]2OCC[C@@H]12)N1CCCCO1	-13.3
COCCOc1ccc(CNc2nc3ccccc3nc2N)cn1	162.2
COc1cccc(C(=O)NCc2ccccc2S(=O)(=O)N(C)CCO)c1	1.796
CSc1ccc(C(=O)C2CCCN(C(=O)CCCn3cncn3)C2)cc1 (stereo unspecified)	89.8
Cc1nnc2n1CCN(Cc1nc3ccccc3o1)C2	13.24
O=C(O)C(F)(F)F.O=C(c1cocn1)N1CCC2(CC1)COC(COCc1ccccn1)C2 (stereo unspecified)	-10.48
COC(=O)c1ccc(C(=O)N2CCCC(Nc3ccc(F)cc3)C2)cc1 (stereo unspecified)	-50.64
CCOc1ccc(NC(=O)CN2CCN(c3nccn3C)CC2)cc1	10.39
NC(=O)C1CCN(C(=O)CCn2ccc3cc(Br)ccc32)CC1	25.85
O=C(O)C(F)(F)F.O=C(c1ncccn1)N1CC[C@H]2OCC[C@@]2(COc2ccccn2)C1	-10.25
CC1(C)CC1C(=O)NS(=O)(=O)Cc1cc(-c2ccccc2)no1 (stereo unspecified)	-6.027
O=C(C1CC=CC1)N1CCC2(CCC(=O)N2Cc2cccc(F)c2)CC1	-0.5854
Cc1cnn(C2CCCN(C(=O)Cn3ccc(=O)n(C)c3=O)C2)c1 (stereo unspecified)	-20.71
Cc1cccc(OC2CCN(C(=O)CNC(=O)N(C)C)CC2)c1	0.03491
COc1c(CNC2CCN(CC(=O)NC3CC3)CC2)c(C)nn1C	-12.1
O=S(=O)(NCCSc1nncn1C1CC1)c1ccccc1	13.46
CCn1nc(C)c2ncnc(NCC(=O)N3CCOCC3)c21	4.727
Cc1ncnc2c1CCN(Cc1ccccn1)CC2.O=C(O)C(F)(F)F.O=C(O)C(F)(F)F	-3.635
Cc1cc(-c2nn(C)c(Cl)c2CN2CCOCC(O)C2)no1 (stereo unspecified)	7.686
Cc1cnn(CC2CCCN2Cc2nnc(C)o2)c1 (stereo unspecified)	108.8
COc1ccc(CN2CCOC[C@H](OCCC(C)C)C2)cc1	0.3051
CC(C(=O)NC1CCCC1)S(=O)(=O)Cc1noc(C(C)(C)C)n1 (stereo unspecified)	6.849
COCCN(CCOC)C(=O)NC1CCCCC1	-2.793
CS(=O)(=O)C1CCN(S(=O)(=O)Cc2cccc(F)c2)CC1	-8.016

Compound	Percent Effect [%]
Cc1ccc2c(c1)CN(C(=O)c1cnc(C)cn1)C(CN(C)C)CO2.Cl (stereo unspecified)	102.7
CCCn1[nH]cc/c1=N\C(=O)CN1CCCC1c1cccn1C (stereo unspecified)	-13.94
CNS(=O)(=O)c1cccc(CNc2nccc(C(F)(F)F)n2)c1	-7.88
O=C(c1cnc(-c2cccs2)s1)N1CCCC(n2cccn2)C1 (stereo unspecified)	0.5894
CCc1nc(CN(C)CC2CCN(CCO)CC2)no1	-13.45
O=C1CN(Cc2cn(CC3CCCN(C4CCSCC4)C3)nn2)CCN1 (stereo unspecified)	-21.26
CC(C)Cc1cc(C(=O)NCC(O)CN2CCCCCC2)on1 (stereo unspecified)	-21.74
COc1ccc(CN2CC(=O)N(c3ccc(C)cc3)CC2C)cc1O (stereo unspecified)	-1.266
O=C1NCC2(CCCN(C(=O)c3ccc4c(c3)CCCO4)CC2)O1 (stereo unspecified)	15.15
O=C(c1cc(C2CCCCC2)no1)N1C[C@H]2C[C@H](O)C[C@H]2C1	95.88
c1cc(-c2noc([C@@H]3Cc4nc[nH]c4CN3)n2)ccn1	-6.71
CS(=O)(=O)CCSCc1ccc(Br)c(F)c1	-8.514
Cc1cccc(-c2nc(CNC3CCc4nc(C)nn4C3)no2)c1 (stereo unspecified)	111
CS(=O)(=O)Cc1nc(C2CC2)nn1-c1ccccn1	-14.62
Cc1ccc(NC(=O)CC2Cn3ncnc3NC2=O)cc1C (stereo unspecified)	101.1
CCC(C)C(=O)NS(=O)(=O)c1ccc(C#N)cc1C(F)(F)F (stereo unspecified)	121.4
O=C(CCn1cncn1)NCC1CCOC1 (stereo unspecified)	0.0368
CCCC(=O)N(CCCN1CCOCC1)c1nc2c(C)ccc(Cl)c2s1.Cl	32.82
COc1ccnc(N2CCN(C(C)c3nc(C)no3)CC2)n1 (stereo unspecified)	-3.819
O=C(Cn1c(=O)oc2ccccc21)N1Cc2cncnc2C1	-8.946
CCc1ccc(C(=O)N2CC[C@H](Oc3cccnc3C)[C@@H](O)CC2)cc1	61.09
O=C1CCOCCN1Cc1ccc(Cl)c(Cl)c1	9.877
CC(=O)N(Cc1noc(C2CC2)n1)C1CCN(Cc2ccncc2)C1 (stereo unspecified)	0.6841
